Test results taken from ChEMBL document CHEMBL1157539, “Thousands of chemical starting points for antimalarial lead identification” (Nature, 2010).

Tested on: Plasmodium falciparum
Test: GSK_TCMDC: Inhibition of Plasmodium falciparum 3D7 in whole red blood cells, using parasite LDH activity as an index of growth. Test compounds present at 2uM
Assay type: functional

| Compound | Inhibition |
| --- | --- |
| CC1(C)N=C(N)N=C(N)N1c1cc(Cl)c(Cl)cc1Cl.Cl | 95% |
| Cl.O=C(Nc1cccc2ccccc12)N1CCc2cc3nccc(N4CCN5CCC[C@H]5C4)c3cc21 | 99% |
| O=C(Nc1ccncc1)c1cc(C(=O)Nc2ccncc2)cc([N+](=O)[O-])c1 | 100% |
| CC(C)(C)CCN1CCC(CNC(=O)c2cc(-c3cccc(Cl)c3)cs2)C1.O=C(O)C(F)(F)F (stereo not given) | 99% |
| COc1ccc(Nc2nccc(N3CCC(NC(=O)C(C)c4ccc(Cl)cc4)C3)n2)cc1 (stereo not given) | 85% |
| CCC(=O)Nc1ccc(Nc2nc(C)cc(N3CCCC3)n2)cc1 | 91% |
| c1ccc(CN2CCN(c3cc(-c4cncc(-c5ccccc5)c4)nc(-c4ccccc4)n3)CC2)cc1 | 88% |
| O=C(N/C(=C/c1cccc([N+](=O)[O-])c1)c1nc2ccccc2[nH]1)c1cccc(Br)c1 | 85% |
| Br.CCCCCCCn1c2c(c(=N)c3c1CCC3)CCCC2 | 98% |
| CN1CCN(c2cccc(NC(=O)c3ccc(-c4ccc(C#N)cc4)cc3)c2)CC1 | 84% |
| CCN1CCC(N(Cc2ccc(-c3ccc(C(F)(F)F)cc3)cc2)C(=O)Cn2c(CCc3cccc(F)c3F)cc(=O)c3cn(C)nc32)CC1.O=C(O)C(O)C(O)C(=O)O | 95% |
| O=[N+]([O-])c1ccc(-c2ccc(C=NNc3nc(Nc4ccccc4)nc(Nc4ccccc4)n3)o2)cc1 | 91% |
| CCc1nc2nc(C)cc(Nc3ccc(F)c(Cl)c3)n2n1 | 90% |
| CCN(CC)CCCCNc1cc(-c2[nH]c(-c3c(Cl)cccc3Cl)nc2-c2ccc3cc(OC)ccc3c2)ccn1.O=C(O)C(F)(F)F | 95% |
| CCc1n[nH]c(C(=O)NC2CCN(CC3(c4ccc(OC)cc4)CCCCC3)CC2)c1C | 90% |
| COc1cc2nc(-c3ccccc3)nc(N3CCN(CC(=O)N4CCCC4)CC3)c2cc1OC | 84% |
| Cc1cc(N[C@@H](Cc2ccccc2)C(=O)NCCCOC(C)C)nc(NCCc2ccc(F)cc2)n1.O=C(O)C(F)(F)F | 100% |
| CCOc1ccc2c(=NN=Cc3ccc(F)cc3)cc(C)[nH]c2c1 | 100% |
| COc1ccc(CNCC2CCC(CNCCc3ccccc3)CC2)cc1Cl (stereo not given) | 100% |
| CN(C)CCNCc1ccc(-c2ccc3c(Nc4ccc(Oc5ccccc5)cc4)ccnc3c2)o1 | 100% |

| Compound | Inhibition |
| --- | --- |
| NS(=O)(=O)c1cccc(N/C=C2\C(=O)Nc3ccc(S(=O)(=O)Cc4c(Cl)cccc4Cl)cc32)c1 | 92% |
| CCn1c(C(C)C)cc2c3c(N)nc(N)nc3ccc21 | 92% |
| O=C(O)C(F)(F)F.c1ccc(CNCc2ccc(-c3ccc(-c4nc5ccccc5[nH]4)cc3)cc2)cc1 | 100% |
| COc1ccc2[nH]c(C)cc(=NN=Cc3ccccc3Cl)c2c1 | 100% |
| Cc1ccnc2nc(C(=O)Nc3cc(C(F)(F)F)ccc3N3CCCCC3)nn12 | 96% |
| CCOc1ccc(-c2cc3nc(C4CCNCC4)c(C(=O)Nc4ccc(C)cc4Cl)cn3n2)cc1.Cl | 95% |
| NCC1CCCN1Cc1ccc(-c2cccc(-c3nc4cc(C(F)(F)F)ccc4[nH]3)c2)cc1.O=C(O)C(F)(F)F (stereo not given) | 99% |
| O=C(/C=C/c1ccc(Cl)c(Cl)c1)NCCCCCN1CCC(NC(=O)Nc2ccc(Oc3ccccc3)cc2)C1 (stereo not given) | 99% |
| Cc1cnc(CNCc2ccc(S(=O)(=O)Nc3ccc(Oc4cccc(Cl)c4)cc3)cc2)cn1.O=C(O)C(F)(F)F | 97% |
| CCCCOC(=O)C1=C(C)NC2=C(C(=O)CC(c3ccc(OC)c(OC)c3)C2)C1c1ccc(O)cc1 (stereo not given) | 90% |
| CN1CCC(C(=O)Nc2cccc(-c3ccc(-c4nc5cc(C(F)(F)F)ccc5[nH]4)cc3)c2)CC1 | 100% |
| CCn1ncc(Cl)c1CN(C)S(=O)(=O)c1ccc(Br)cc1 | 90% |
| Cc1sc(N2CCN(C)CC2)nc1C(=O)Nc1ccc(F)cc1C(F)(F)F.O=C(O)C(F)(F)F | 92% |
| O=C(Cc1c[nH]cn1)Nc1cccc(-c2ccc(-c3nc4cc(F)ccc4[nH]3)cc2)c1 | 100% |
| Cc1ccccc1C1CCN(c2ccc(C(=O)Nc3ccc(F)cc3)cn2)CC1.O=C(O)C(F)(F)F | 96% |
| c1cncc(-c2cccc(CNc3nccc(Nc4ccc(OCCN5CCOCC5)cc4)n3)c2)c1 | 93% |
| Cl.N#Cc1ccc(-c2ccc(C(=O)Nc3ccc4c(c3)CCN(C3CCC3)CC4)nc2)cc1 | 99% |
| CC12CN3CC(C)(CN(C1)C3c1cc(Br)ccc1O)C2O (stereo not given) | 98% |
| COc1ccccc1C1CCN(C2CCC(NC(=O)/C=C/c3cccc(Cl)c3)CC2)CC1 (stereo not given) | 92% |
| CC(=O)c1ccc2c(c1)CCN(CCC1CCC(NC(=O)c3cc4ccccc4[nH]3)CC1)CC2.Cl (stereo not given) | 86% |

Tested on: Plasmodium falciparum
Test: GSK_TCMDC: Inhibition of Plasmodium falciparum Dd2 in whole red blood cells, using parasite LDH activity as an index of growth. Test compounds present at 2uM
Assay type: functional

| Compound | Inhibition |
| --- | --- |
| CC1(C)N=C(N)N=C(N)N1c1cc(Cl)c(Cl)cc1Cl.Cl | 0% |
| Cl.O=C(Nc1cccc2ccccc12)N1CCc2cc3nccc(N4CCN5CCC[C@H]5C4)c3cc21 | 86% |
| O=C(Nc1ccncc1)c1cc(C(=O)Nc2ccncc2)cc([N+](=O)[O-])c1 | 50% |
| CC(C)(C)CCN1CCC(CNC(=O)c2cc(-c3cccc(Cl)c3)cs2)C1.O=C(O)C(F)(F)F (stereo not given) | 13% |
| COc1ccc(Nc2nccc(N3CCC(NC(=O)C(C)c4ccc(Cl)cc4)C3)n2)cc1 (stereo not given) | 97% |
| CCC(=O)Nc1ccc(Nc2nc(C)cc(N3CCCC3)n2)cc1 | 2% |
| c1ccc(CN2CCN(c3cc(-c4cncc(-c5ccccc5)c4)nc(-c4ccccc4)n3)CC2)cc1 | 12% |
| O=C(N/C(=C/c1cccc([N+](=O)[O-])c1)c1nc2ccccc2[nH]1)c1cccc(Br)c1 | 88% |
| Br.CCCCCCCn1c2c(c(=N)c3c1CCC3)CCCC2 | 98% |
| CN1CCN(c2cccc(NC(=O)c3ccc(-c4ccc(C#N)cc4)cc3)c2)CC1 | 7% |
| CCN1CCC(N(Cc2ccc(-c3ccc(C(F)(F)F)cc3)cc2)C(=O)Cn2c(CCc3cccc(F)c3F)cc(=O)c3cn(C)nc32)CC1.O=C(O)C(O)C(O)C(=O)O | 87% |
| O=[N+]([O-])c1ccc(-c2ccc(C=NNc3nc(Nc4ccccc4)nc(Nc4ccccc4)n3)o2)cc1 | 12% |
| CCc1nc2nc(C)cc(Nc3ccc(F)c(Cl)c3)n2n1 | 77% |
| CCN(CC)CCCCNc1cc(-c2[nH]c(-c3c(Cl)cccc3Cl)nc2-c2ccc3cc(OC)ccc3c2)ccn1.O=C(O)C(F)(F)F | 93% |
| CCc1n[nH]c(C(=O)NC2CCN(CC3(c4ccc(OC)cc4)CCCCC3)CC2)c1C | 90% |
| COc1cc2nc(-c3ccccc3)nc(N3CCN(CC(=O)N4CCCC4)CC3)c2cc1OC | 70% |
| Cc1cc(N[C@@H](Cc2ccccc2)C(=O)NCCCOC(C)C)nc(NCCc2ccc(F)cc2)n1.O=C(O)C(F)(F)F | 36% |
| CCOc1ccc2c(=NN=Cc3ccc(F)cc3)cc(C)[nH]c2c1 | 99% |
| COc1ccc(CNCC2CCC(CNCCc3ccccc3)CC2)cc1Cl (stereo not given) | 29% |
| CN(C)CCNCc1ccc(-c2ccc3c(Nc4ccc(Oc5ccccc5)cc4)ccnc3c2)o1 | 99% |

| Compound | Inhibition |
| --- | --- |
| NS(=O)(=O)c1cccc(N/C=C2\C(=O)Nc3ccc(S(=O)(=O)Cc4c(Cl)cccc4Cl)cc32)c1 | 99% |
| CCn1c(C(C)C)cc2c3c(N)nc(N)nc3ccc21 | 0% |
| O=C(O)C(F)(F)F.c1ccc(CNCc2ccc(-c3ccc(-c4nc5ccccc5[nH]4)cc3)cc2)cc1 | 93% |
| COc1ccc2[nH]c(C)cc(=NN=Cc3ccccc3Cl)c2c1 | 100% |
| Cc1ccnc2nc(C(=O)Nc3cc(C(F)(F)F)ccc3N3CCCCC3)nn12 | 94% |
| CCOc1ccc(-c2cc3nc(C4CCNCC4)c(C(=O)Nc4ccc(C)cc4Cl)cn3n2)cc1.Cl | 22% |
| NCC1CCCN1Cc1ccc(-c2cccc(-c3nc4cc(C(F)(F)F)ccc4[nH]3)c2)cc1.O=C(O)C(F)(F)F (stereo not given) | 97% |
| O=C(/C=C/c1ccc(Cl)c(Cl)c1)NCCCCCN1CCC(NC(=O)Nc2ccc(Oc3ccccc3)cc2)C1 (stereo not given) | 6% |
| Cc1cnc(CNCc2ccc(S(=O)(=O)Nc3ccc(Oc4cccc(Cl)c4)cc3)cc2)cn1.O=C(O)C(F)(F)F | 0% |
| CCCCOC(=O)C1=C(C)NC2=C(C(=O)CC(c3ccc(OC)c(OC)c3)C2)C1c1ccc(O)cc1 (stereo not given) | 75% |
| CN1CCC(C(=O)Nc2cccc(-c3ccc(-c4nc5cc(C(F)(F)F)ccc5[nH]4)cc3)c2)CC1 | 99% |
| CCn1ncc(Cl)c1CN(C)S(=O)(=O)c1ccc(Br)cc1 | 70% |
| Cc1sc(N2CCN(C)CC2)nc1C(=O)Nc1ccc(F)cc1C(F)(F)F.O=C(O)C(F)(F)F | 63% |
| O=C(Cc1c[nH]cn1)Nc1cccc(-c2ccc(-c3nc4cc(F)ccc4[nH]3)cc2)c1 | 84% |
| Cc1ccccc1C1CCN(c2ccc(C(=O)Nc3ccc(F)cc3)cn2)CC1.O=C(O)C(F)(F)F | 96% |
| c1cncc(-c2cccc(CNc3nccc(Nc4ccc(OCCN5CCOCC5)cc4)n3)c2)c1 | 27% |
| Cl.N#Cc1ccc(-c2ccc(C(=O)Nc3ccc4c(c3)CCN(C3CCC3)CC4)nc2)cc1 | 63% |
| CC12CN3CC(C)(CN(C1)C3c1cc(Br)ccc1O)C2O (stereo not given) | 2% |
| COc1ccccc1C1CCN(C2CCC(NC(=O)/C=C/c3cccc(Cl)c3)CC2)CC1 (stereo not given) | 20% |
| CC(=O)c1ccc2c(c1)CCN(CCC1CCC(NC(=O)c3cc4ccccc4[nH]3)CC1)CC2.Cl (stereo not given) | 47% |
